Screening data: PubChem BioAssay, National Center for Advancing Translational Sciences (NCATS)
A selection: hits, their analogues and other compounds. The true share with any hit is near 12%.
AmpC no deterg = qHTS Inhibitors of AmpC Beta-Lactamase (assay without detergent). P00811. AmpC nitrocefin hydrolysis, absorbance 480 nm, 0.0001% Triton. Potency, µM (top dose mostly 57.1 µM), hits mostly inhibitors. 330,000 tested, 0.52% active. AID 485341, 2010; also: nearly all actives have a fitted effect of over 20% in size
Target sequence (P00811 whole entry, looked up): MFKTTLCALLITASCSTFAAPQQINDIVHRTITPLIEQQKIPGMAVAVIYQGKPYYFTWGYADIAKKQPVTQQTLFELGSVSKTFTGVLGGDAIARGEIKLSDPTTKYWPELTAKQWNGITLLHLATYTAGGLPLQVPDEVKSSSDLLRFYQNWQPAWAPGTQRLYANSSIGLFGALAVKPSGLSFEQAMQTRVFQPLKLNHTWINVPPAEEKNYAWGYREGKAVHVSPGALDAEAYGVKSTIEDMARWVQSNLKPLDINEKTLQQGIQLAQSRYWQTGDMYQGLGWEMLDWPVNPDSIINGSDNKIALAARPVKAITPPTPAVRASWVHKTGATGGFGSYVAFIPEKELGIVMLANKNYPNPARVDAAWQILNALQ
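AmpC (5.3 nM in the dispensed reagent) in 20 mM phosphate pH 7.0 with 0.01% (detergent screen) or 0.0001% Triton X-100 was preincubated with compounds for 15 min at room temperature. Nitrocefin was then added from an 800 uM solution, and hydrolysis was followed at 480 nm.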
Pf growth 96h = Primary qHTS for delayed death inhibitors of the malarial parasite plastid, 96 hour incubation; P. falciparum luciferase reporter growth, 96 h; Potency, µM (titrated, usually from 28.7 µM), usual class: inhibitors; 320,000 tested, 6.9% active; AID 504834, 2011
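Parasite growth measured via integrated firefly luciferase reporter in P. falciparum. Infected erythrocytes at 2% hematocrit, 0.05% parasitemia final were treated 96 hours at 37 C under 5% CO2, and luminescence was read.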
AmpC inh detg = qHTS Inhibitors of AmpC Beta-Lactamase (assay with detergent); P00811; AmpC hydrolysis of nitrocefin, absorbance 480 nm, 0.01% Triton; Potency, µM (doses to about 114 µM), usual class: inhibitors; 370,000 tested, 0.041% active; also: nearly all actives have a fitted effect of over 25% in size
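AmpC (5.3 nM in the dispensed reagent) in 20 mM phosphate pH 7.0 with 0.01% (detergent screen) or 0.0001% Triton X-100 was preincubated with compounds for 15 min at room temperature. Nitrocefin was then added from an 800 uM solution, and hydrolysis was followed at 480 nm.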
Pf growth 48h = Primary qHTS for delayed death inhibitors of the malarial parasite plastid, 48 hour incubation. P. falciparum luciferase growth in erythrocytes, 48 h. Potency, µM (doses to about 28.7 µM), hits mostly inhibitors. 310,000 tested, 5.9% active. AID 504832, 2011
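In quantitative HTS format, infected erythrocytes bearing luciferase-reporter parasites were treated for a single generation at 37 C. Luminescence after adding detection reagent served as the growth measure.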
Sm TGR inh = qHTS Assay for the Inhibitors of Schistosoma Mansoni Peroxiredoxins. purified TGR, DTNB reduction, TNB absorbance 405 nm. Potency, µM (top dose mostly 114 µM), actives largely listed as inhibitors. AID 485364, 2010. 360,000 tested, 3% active; also: nearly all actives have a fitted effect of over 60% in size
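First, TGR (20 nM dispensed) and NADPH were mixed with compound. Second, a 15 min room-temperature incubation followed. Third, further NADPH and then DTNB were added to start the reaction. Finally, TNB absorbance was monitored kinetically.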
SARS PLpro yeast = qHTS of Yeast-based Assay for SARS-CoV PLP | S. cerevisiae expressing SARS-CoV PLpro, growth rescue | Potency, µM (doses to about 32.9 µM), most hits filed as activators | 330,000 tested, 0.19% active | AID 485353, 2010; calls by dose curve; also: nearly all actives have a fitted effect of over 55% in size
Hits are given with their value; 0 = inactive; ? = inconclusive; - = no result given; [ ] = another dose, or the depositor's remark. Unless noted, calls follow the shape of the dose curve; as a rule, active = well fitted curve in the direction sought with a large enough effect; inconclusive = small, poorly fitted or top-dose-only effect, or another doubt; inactive = no such curve, though single readings can be large; an effect the other way counts as inactive or inconclusive.

SMILES	AmpC no deterg	Pf growth 96h	AmpC inh detg	Pf growth 48h	Sm TGR inh	SARS PLpro yeast
Cc1ccc(N(Cc2cccs2)C(=O)C(C)Oc2ccc(Cl)c(C)c2)cc1 (stereo unspecified)	-	-	0	-	0	-
CCOC(=O)c1ccc(S(=O)(=O)N2CCC(C(=O)NCc3ccccc3OC)CC2)cc1	0	8.28µM	0	?	0	0
CCc1ccccc1NC(=S)NC1CC2CCCC(C1)N2Cc1cccs1 (stereo unspecified)	?	1.47µM	0	8.28µM	0	0
COc1cccc(N=Cc2c(O)n(Cc3ccco3)c(=O)[nH]c2=O)c1	0	0	0	0	25µM	0
COc1cc([N+](=O)[O-])ccc1N1C(=O)C2C3C=CC(C4CC34)C2C1=O (stereo unspecified)	0	0	0	0	44.7µM	0
N#C/C(=C\c1c(Oc2ccc(F)cc2)nc2ccccn2c1=O)c1nc2ccccc2s1	-	-	0	-	0	-
CC(Sc1nc2cc([N+](=O)[O-])ccc2n1-c1cccc(C(F)(F)F)c1)C(=O)NC(N)=O (stereo unspecified)	0	0.66µM	0	0.59µM	0	0
Fc1ccc2[nH]c(-c3cccs3)cc2c1	-	-	0	-	0	-
COc1ccccc1[C@@H]1C(c2cccc(C)c2)=NN(c2ccccc2)[C@H]1C(=O)N1CCOC1=O	0	10.4µM	?	13.1µM	0	0
CCOc1ccc(NC2C=CS(=O)(=O)C2)cc1 (stereo unspecified)	0	0	0	0	28µM	0
COCCNC(=O)Cn1cc(/C=C(\C#N)C(=O)NC2CCCC2)c2ccccc21	0	10µM	0	0	0	0
CCCCn1c(=N)c(C(=O)NC2CCCCC2)cc2c(=O)n3cccc(C)c3nc21	-	-	0	-	0	-
Cc1ccc(S(=O)(=O)Nc2cccc(NC(=O)CN3CCCCC3)c2)cc1	0	0	?	-	0	0
CCNc1nc(CC)nc2c1oc1ccccc12	0	?	0	0	0	0
CCOc1cc(NC(=O)c2ccccn2)c(OCC)cc1NC(=O)c1cccc(C)c1	0	12µM	0	0[1.15 µM]	0	0
CCNc1nc(C)nc2c1oc1ccccc12	0	0.66µM	0	0	0	0
Cc1c(/C=N/NC(=O)c2cccs2)c2ccccc2n1Cc1ccccc1Cl	0	?	0	?	0	0
Cn1c(CNC(=O)CCNC(=O)c2cccc(Br)c2)cc(=O)n(C)c1=O	0	0	0	0	0	0
COc1ccc(S(=O)(=O)N(C)c2ccc(C(N)=O)cc2)cc1	0	-	0	0	0	0
CN(CCCC(=O)Nc1ccc(Br)cc1F)S(=O)(=O)c1ccccc1	0	6.6µM	0	0	0	0
CC1CCN(CCNC(=O)C2CCCN(c3ncnc4c3nc3n4CCCCC3)C2)CC1 (stereo unspecified)	0	2.9µM	0	0	0	0
CCOc1ccc(-c2nc(CSCC(=O)NCc3ccco3)c(C)o2)cc1	0	13.1µM	0	?	?	0
CC(=O)c1sc2nc(-c3ccco3)ccc2c1N	0	0	0	0	0.89µM	0
C=CCNCc1cccn1-c1ccccc1	0	?	0	0	0	0
COc1ccc(OC)c(-c2cc(C(=O)Nc3cnn(Cc4ccc(Cl)cc4Cl)c3)no2)c1	-	-	0	-	0	-
SMILES	AmpC no deterg	Pf growth 96h	AmpC inh detg	Pf growth 48h	Sm TGR inh	SARS PLpro yeast
O=C(O)c1ccc(N/N=C2/CCSc3ccc(F)cc32)cc1	0	0	0	0	0	0
O=C(Nc1cccc(Cl)c1)Nc1nnc(CSCCOc2ccc(Cl)cc2)s1	0	?	?	12µM	0	0
OCc1cnc(SCc2cccc(F)c2)n1Cc1ccc(F)cc1	-	-	0	-	0	-
CC(C)C1Nc2c(O)cc(Cl)c([N+](=O)[O-])c2C2C=CCC21 (stereo unspecified)	0	0	0	0	7.08µM	0
O=C(NCc1ccccc1F)c1cc(=O)[nH]c2ccccc12	0	0	0	0	0	0
O=C(Oc1c(-c2ccccc2Cl)oc2ccccc2c1=O)c1ccc(Cl)cc1	18µM	0	0	0	0	0
O=C1C2C3C=CC(CC3)C2C(=O)N1c1ccc(Cl)cc1 (stereo unspecified)	0	?	?	?	0	0
CNc1nc(Nc2ccc(Br)cc2)nc(N)c1[N+](=O)[O-]	?	0	0	0	0	0
O=C(NCc1ccco1)c1sc2cc(Cl)ccc2c1Cl	0	0	0	0	40µM	0
O=C(Cc1sc(Nc2ccccc2)nc1-c1ccccc1)NCc1ccccn1	0[11.4 µM]	0	0	0	25µM	0
COc1ccccc1N1CCN(S(=O)(=O)CCNC(=O)Cc2ccc(Cl)cc2)CC1	-	-	0	-	0	-
COc1ccccc1NC(=O)Nc1nn(C)c2cccc(OC)c12	0	12µM	0	?	0	0
Oc1ccccc1-c1nc(NCc2cccnc2)c2ccccc2n1	0	?	0	15µM	0	0
Cc1ccc(N2CC(C(=O)Nc3cccc(F)c3)CC2=O)cc1 (stereo unspecified)	0	2.33µM	0	0	0	0
COC(=O)c1ccc(CNC(=O)CSc2nc3ccccc3[nH]2)cc1	0	0	0	0	0	0
Cc1ccc(NC(=O)c2cccc(NC(=O)/C=C/c3ccco3)c2)cc1C	0	?	?	0	45µM	0
Cc1c(NC(=O)C(C)N2C(=O)NC3(CCC(C)CC3)C2=O)c(=O)n(-c2ccccc2)n1C (stereo unspecified)	0[2.29 µM]	?	0	0	0	0
COCCOC(=O)c1sc2nc[nH]c(=O)c2c1C	0	0	0	0	0	0
COc1ccc(-c2ccc(CCC(=O)O)n2-c2ccccc2C(F)(F)F)cc1	-	-	0	-	?	-
CCCCCNC(=O)Cc1cc(=O)[nH]c(=O)[nH]1	50µM	0	?	0	0	0
CCCCn1c(N)c(N(CCC(C)C)C(=O)COC(=O)/C=C/c2ccc(F)cc2)c(=O)[nH]c1=O	0	-	-	-	-	0
